Reference: patent publication US20060069055, “Delivery of polynucleotides” (published 2006)

Molecular target: NF-kB p50/p50 homodimer (Homo sapiens, UniProt P19838 P19838:1-433)
Experiment: EMSA; Table 3 gives 92 for PO
Details: protein: extract; tags: nuclear extract of LPS-stimulated THP-1 cells; chain copies: 2 stated; dsDNA, one strand shown
Description: The EMSA assay was employed to characterize oligonucleotide decoys for the NF-κB transcription factor. […] Using the above modified oligonucleotides to compete for binding for the above-mentioned NF-κB family members, it was possible to compare the binding affinity of these oligonucleotides against the high affinity radiolabeled probe and each other. This assay has also enabled the design of a decoy which selectively binds particular members of the NF-κB family. By using increasing concentrations of various oligonucleotides, it was observed that, by deleting or changing targeted residues in the binding site, it was possible to specifically decrease the binding of the decoy molecule to p50/p50 homodimers, while retaining the affinity for p65/p50 and cRel/p50 heterodimers.
The NF-κB gel shift assays (EMSA) were performed as follows. A double-stranded oligonucleotide containing a consensus NF-κB binding site (5′ […].GGC 3′) (SEQ ID NO: 26) was end-labeled with γ³²P-ATP using T4 Polynucleotide Kinase (Promega). […] The dried gels were imaged and quantitated using a Typhoon 8600 Phosphorlmager (Amersham) and ImageQuant software. […]

Sequence of NF-kB p50/p50 homodimer (P19838 1-433, one chain of several): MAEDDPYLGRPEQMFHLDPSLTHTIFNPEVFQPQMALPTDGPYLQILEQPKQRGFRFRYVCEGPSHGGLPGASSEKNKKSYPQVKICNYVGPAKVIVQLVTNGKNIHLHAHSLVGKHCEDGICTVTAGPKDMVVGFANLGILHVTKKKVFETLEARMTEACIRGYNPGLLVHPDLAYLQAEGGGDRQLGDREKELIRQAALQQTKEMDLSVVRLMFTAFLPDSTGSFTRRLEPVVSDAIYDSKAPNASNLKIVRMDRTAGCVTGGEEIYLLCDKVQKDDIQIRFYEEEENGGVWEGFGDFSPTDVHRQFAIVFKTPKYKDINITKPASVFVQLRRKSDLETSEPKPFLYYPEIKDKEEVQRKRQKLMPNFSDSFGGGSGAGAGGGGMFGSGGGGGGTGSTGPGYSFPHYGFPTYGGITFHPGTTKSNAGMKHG

Row | Sequence | IC50
1 | AGTTGAGGACTTTCCAGGC | 96 fold molar excess
